Tested on: Vero E6 infected with SARS-CoV-2
Assay: inhibition of SARS-CoV-2 cytopathic effect; higher = more antiviral protection, active = above 15
Settings: 48 h

Measured: inhibition of SARS-CoV-2 cytopathic effect

O=C(O)c1ccc(NC(=O)[C@H](Cc2ccc(O)cc2)NC(=O)c2ccccc2)cc1 [bentiromide]
inactive: 1 nM -1.4% | 8.33 nM 0.94% | 100 nM -1.51% | 833.33 nM -0.68% | 10000 nM 0.39%

C1CCC(/N=C(\NC23CC4CC(CC(C4)C2)C3)N2CCOCC2)CC1
inactive: 1 nM 7.27% | 8.33 nM 1.31% | 100 nM 1.69% | 833.33 nM 4.84% | 10000 nM -3.64%

CCS(=O)(=O)N1CC(CC#N)(n2cc(-c3ncnc4[nH]ccc34)cn2)C1 [baricitinib]
inactive: 1 nM 3.34% | 8.33 nM -0.51% | 100 nM -1.28% | 833.33 nM 0.06% | 10000 nM -2.55%

COC(=O)N[C@H](C(=O)N[C@@H](Cc1ccccc1)[C@@H](O)CN(Cc1ccc(-c2ccccn2)cc1)NC(=O)[C@@H](NC(=O)OC)C(C)(C)C)C(C)(C)C [atazanavir]
inactive: 1 nM -1.78% | 8.33 nM 2.1% | 100 nM 1.84% | 833.33 nM -0.5% | 10000 nM -0.09%

CCn1c(-c2nonc2N)nc2cncc(C(=O)N3CC[C@H](N)C3)c21
inactive: 1 nM 0.81% | 8.33 nM 3.31% | 100 nM 2.3% | 833.33 nM -3.28% | 10000 nM -2.39%

CC(=O)Nc1ccc(C(=O)Nc2ccccc2N)cc1 [tacedinaline]
inactive: 1 nM 1.04% | 8.33 nM 1.48% | 100 nM -0.39% | 833.33 nM -3.01% | 10000 nM -1.74%

Oc1ccc(C2CNCCc3c2cc(O)c(O)c3Cl)cc1 (stereo not given) [fenoldopam]
inactive: 1 nM 5.49% | 8.33 nM 1.3% | 100 nM 4.35% | 833.33 nM 0.98% | 10000 nM -5.61%

Cc1ccc(CC2(O)CCN(CCOc3ccc(O)cc3)CC2)cc1
inactive: 1 nM -5.34% | 8.33 nM 1.47% | 100 nM 3.16% | 833.33 nM -0.31% | 10000 nM 1.64%

N#C/C(=C\c1ccc(O)c(O)c1)C(=O)NCc1ccccc1
inactive: 1 nM 5.06% | 8.33 nM 3.47% | 100 nM 7.47% | 833.33 nM 0.08% | 10000 nM 5.05%

Clc1cccc(C(c2ccc3[nH]cnc3c2)n2ccnc2)c1 (stereo not given) [liarozole]
inactive: 1 nM 0.27% | 8.33 nM 3.78% | 100 nM 1.18% | 833.33 nM 1.7% | 10000 nM 1.64%

C[C@H](C[C@H](N)C(=O)O)C(=O)O
inactive: 1 nM -1.19% | 8.33 nM -0.93% | 100 nM -1.73% | 833.33 nM -0.6% | 10000 nM -0.35%

O=C1NN(C(=O)Nc2ccc(Br)cc2)[C@@H](c2ccccc2)[C@@H]1c1ccccc1
inactive: 1 nM 0.57% | 8.33 nM 1.35% | 100 nM -2.12% | 833.33 nM -0.26% | 10000 nM -1.96%

Nc1nccc2c1ncn2[C@@H]1O[C@H](CO)[C@@H](O)[C@@H]1O [3-deazaadenosine]
inactive: 1 nM -0.84% | 8.33 nM -2% | 100 nM -2.27% | 833.33 nM -0.63% | 10000 nM -2.6%

CC(=O)N1CCC[C@H]1C(=O)N[C@@H](Cc1cnc[nH]1)C(=O)N[C@@H](CO)C(=O)N[C@@H](CS)C(=O)N[C@@H](CC(N)=O)C(N)=O
inactive: 1 nM 1.06% | 8.33 nM 0.67% | 100 nM 2.55% | 833.33 nM 2.87% | 10000 nM 3.86%

O=C(O)CCC(=O)c1ccc(-c2ccccc2)cc1 [fenbufen]
inactive: 1 nM -1.6% | 8.33 nM 2.58% | 100 nM -0.25% | 833.33 nM -2.57% | 10000 nM -2.49%

Cc1cc2c(C(N)=O)cccc2n1-c1nc2c(c(NCc3ccccc3)n1)COCC2
inactive: 1 nM 1.91% | 8.33 nM -0.78% | 100 nM -2.17% | 833.33 nM 11.2% | 10000 nM -31.7%

NCC(CC(=O)O)c1ccccc1 (stereo not given) [fenigam]
inactive: 1 nM -0.57% | 8.33 nM 0.98% | 100 nM 0.48% | 833.33 nM -0.72% | 10000 nM 1.87%

CNC(=O)c1ccc(C)c(-n2c(C)cc(OCc3ccc(F)cc3F)c(Br)c2=O)c1
inactive: 1 nM -1.52% | 8.33 nM -2.37% | 100 nM -3.51% | 833.33 nM -2.74% | 10000 nM -7.45%

CC(CNC1CCCCC1)OC(=O)c1ccccc1 (stereo not given) [hexylcaine]
inactive: 1 nM 2.92% | 8.33 nM -0.38% | 100 nM -0.1% | 833.33 nM -11% | 10000 nM -2.93%

O=C(O)Cc1ccccc1Nc1c(Cl)cccc1Cl [diclofenac]
inactive: 1 nM 1.25% | 8.33 nM 0.03% | 100 nM 0.38% | 833.33 nM -0.74% | 10000 nM 0.2%

CC(C)Oc1ccc(-c2nc(-c3cccc4c3CC[C@H]4NCCC(=O)O)no2)cc1C#N
inactive: 1 nM -2.71% | 8.33 nM -1.13% | 100 nM 0.51% | 833.33 nM 2.4% | 10000 nM -0.03%

Cc1cnc(-c2ccccc2C(C)C)nc1NCc1ccc(-n2ccnn2)cc1
inactive: 1 nM -3.33% | 8.33 nM -2.94% | 100 nM -0.44% | 833.33 nM 0.3% | 10000 nM 1.03%

NC1CCN(c2cccc(Cl)n2)CC1
inactive: 1 nM 0.72% | 8.33 nM -1.55% | 100 nM -4.6% | 833.33 nM -0.29% | 10000 nM -3.39%

O=C(OC[C@H]1O[C@@H](OC(=O)c2cc(O)c(O)c(OC(=O)c3cc(O)c(O)c(O)c3)c2)[C@H](OC(=O)c2cc(O)c(O)c(OC(=O)c3cc(O)c(O)c(O)c3)c2)[C@@H](OC(=O)c2cc(O)c(O)c(OC(=O)c3cc(O)c(O)c(O)c3)c2)[C@@H]1OC(=O)c1cc(O)c(O)c(OC(=O)c2cc(O)c(O)c(O)c2)c1)c1cc(O)c(O)c(OC(=O)c2cc(O)c(O)c(O)c2)c1 [tannic-acid]
inactive: 1 nM -0.39% | 8.33 nM 0.91% | 100 nM -0.77% | 833.33 nM -3.86% | 10000 nM -6.77%

C[N+]1(C)[C@@H]2C[C@@H](OC(=O)C(O)(c3cccs3)c3cccs3)C[C@H]1[C@@H]1O[C@@H]12 [tiotropium]
inactive: 1 nM 0.89% | 8.33 nM -2.54% | 100 nM -2.45% | 833.33 nM -5.08% | 10000 nM -3.35%

Oc1ccc2c3c1O[C@H]1c4oc5ccccc5c4C[C@@]4(O)[C@@H](C2)N(CC2CC2)CC[C@]314 [naltriben]
inactive: 1 nM 0.92% | 8.33 nM -0.89% | 100 nM 0.12% | 833.33 nM -0.45% | 10000 nM -2.94%

N[C@@H](C[C@@H](F)C(=O)O)C(=O)O
inactive: 1 nM 0.4% | 8.33 nM 1.43% | 100 nM 2.09% | 833.33 nM -2.92% | 10000 nM -1.49%

Oc1cc2c(cc1O)[C@@H]1c3ccc(O)c(O)c3OC[C@]1(O)C2 [hematoxylin]
inactive: 1 nM 1.9% | 8.33 nM 1.95% | 100 nM 0.48% | 833.33 nM 0.52% | 10000 nM 1.62%

CSc1nc2ccc3nc(NC(=O)C(c4ccccc4)c4ccccc4)sc3c2s1
inactive: 1 nM 1.77% | 8.33 nM 1.67% | 100 nM 1.24% | 833.33 nM 1.38% | 10000 nM -1.25%

CCOC(=O)C1=C[C@@H](OC(CC)CC)[C@H](NC(C)=O)[C@@H](N)C1 [oseltamivir-phosphate]
inactive: 1 nM -2.66% | 8.33 nM -6.65% | 100 nM -4.22% | 833.33 nM -6.18% | 10000 nM 0.67%

CC(=O)Nc1ccc(O)cc1 [paracetamol]
inactive: 1 nM -0.44% | 8.33 nM 1.77% | 100 nM -0.22% | 833.33 nM 0.33% | 10000 nM -2.2%

Cc1cn(-c2cc(NC(=O)c3ccc(C)c(Nc4nccc(-c5cccnc5)n4)c3)cc(C(F)(F)F)c2)cn1 [nilotinib]
inactive: 1 nM 3.96% | 8.33 nM 3.56% | 100 nM 3.11% | 833.33 nM 5.24% | 10000 nM 6.03%

O=C(CCCN1CC=C(n2c(=O)[nH]c3ccccc32)CC1)c1ccc(F)cc1 [droperidol]
inactive: 1 nM -0.89% | 8.33 nM 3.34% | 100 nM 0.3% | 833.33 nM -0.44% | 10000 nM -2%

— the supplement of paper PMC13380429
